Source: the supplement of paper PMC12340641
± gives the standard deviation of the averaged measurements.

Experiments:
[1] = target: IKZF1 (dCK*-IKZF1 fusion in HEK293FT) (UniProt Q13422); test: inhibition of IKZF1 HTRF signal (DMSO = 0%, pomalidomide 10 uM = 100%); higher = lower IKZF1 protein level; settings: compound concentration: 5 uM, overnight (~20 h)
Procedure, shortened: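 Values are percent inhibition of IKZF1 signal, normalised plate by plate against vehicle and a reference degrader. HEK293FT cells stably expressing an IKZF1 fusion were seeded at 2000 per well in 384-well plates and exposed to 5 μM compound in single wells overnight at 37 °C. After 30 min lysis at room temperature, lysates were incubated overnight with a commercial HTRF total-IKZF1 antibody kit, and the background-subtracted 665/620 nm time-resolved FRET ratio was read. On each plate, vehicle was set at 0% and the reference degrader at 100%.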

[2] = tested on: HEK293FT dCK*-only; test: relative growth in counter assay (no AraC = 100%, AraC + DMSO = 0%); higher = more growth rescue independent of IKZF1; settings: compound concentration: 5 uM; AraC concentration: 0.3 uM; overnight pretreatment + 4 days AraC
Procedure, shortened: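 This counter assay used HEK293FT cells expressing only an engineered kinase construct, seeded at 300 per well in 384-well plates. Compound was added at 5 μM 2 h after seeding, and after overnight at 37 °C the cells received a nucleoside suicide substrate at 0.3 μM plus medium for 4 days. On day 5, nuclei stained with Hoechst 33342 were counted by imaging, and relative growth was normalised per plate; wells without suicide substrate were set at 100% and wells with substrate plus vehicle at 0%.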

[3] = tested on: HEK293FT dCK*-IKZF1; test: relative growth recovery (pomalidomide 10 uM = 100%, DMSO = 0%); higher = more growth rescue (IKZF1 fusion degradation); settings: compound concentration: 5 uM; AraC concentration: 0.3 uM; overnight pretreatment + 4 days AraC
Procedure, shortened: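 On day 5, whole-well imaging was used to count Hoechst 33342-stained nuclei of HEK293FT cells stably carrying a deoxycytidine kinase–IKZF1 fusion. These cells had received 5 μM compound 2 h after seeding, followed after overnight at 37 °C by a nucleoside suicide substrate at 0.3 μM plus medium for 4 days. Growth recovery was normalised on each plate against a reference degrader and vehicle, which defined 100% and 0%, and values are duplicate means from separate days.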

Chain of IKZF1 (dCK*-IKZF1 fusion in HEK293FT) (Q13422 whole entry, looked up, the tested form may be a part): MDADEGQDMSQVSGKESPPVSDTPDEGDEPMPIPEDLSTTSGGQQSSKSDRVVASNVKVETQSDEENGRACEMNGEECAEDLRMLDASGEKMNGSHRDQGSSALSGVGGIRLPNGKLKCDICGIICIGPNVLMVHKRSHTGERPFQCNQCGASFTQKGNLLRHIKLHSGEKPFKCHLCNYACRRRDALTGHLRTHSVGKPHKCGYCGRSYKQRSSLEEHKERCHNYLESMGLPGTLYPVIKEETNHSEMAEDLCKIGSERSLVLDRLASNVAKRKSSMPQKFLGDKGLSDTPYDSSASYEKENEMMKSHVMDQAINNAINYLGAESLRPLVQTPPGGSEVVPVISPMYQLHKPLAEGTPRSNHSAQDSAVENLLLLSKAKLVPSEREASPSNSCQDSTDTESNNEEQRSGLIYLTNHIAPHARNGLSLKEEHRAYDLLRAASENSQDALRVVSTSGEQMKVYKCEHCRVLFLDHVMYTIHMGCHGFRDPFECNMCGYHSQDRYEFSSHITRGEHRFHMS

Row | Structure (SMILES) | inhibition of IKZF1 HTRF signal [1] | relative growth in counter assay [2] | relative growth recovery [3]
1 | O=C(OC)C1=C(C)NC(C)=C(C(OCCCN3CCC(C4=CC=CC=C4)(C5=CC=CC=C5)CC3)=O)[C@H]1[C@]2=CC=CC([N+]([O-])=O)=C2 [niguldipine-(S)-(+)] | -12% | -29.9% | -10.5%
2 | CCC(=N\O)/C(C)=C/c1ccc(F)cc1 | 12.6% | -3.61% | -0.58%
3 | CCOc1ccc2nc3cc(N)ccc3c(N)c2c1 | -16.3% | -23.6% | -6.36%
4 | CN(C)c1ccc2nc3ccc(N(C)C)cc3[s+]c2c1 | 56.3% | -29.4% | -11.5%
5 | CNC[C@H](O)c1ccc(O)c(O)c1 | -26.9% | -15.6% | -7%
6 | Cc1ccc(S(=O)(=O)N/N=C/c2cc(Br)ccc2O)cc1 | 26 ± 7.3% | -14 ± 4.4% | 2.03 ± 2.8%
7 | O=C(Nc1cnc(Cl)nc1)c1ccc(F)c(F)c1 | -25.3% | 1.83% | 4.13%
8 | COc1ccc2nc3cc(Cl)ccc3c(Nc3cc(CN4CCCC4)c(O)c(CN4CCCC4)c3)c2n1 | -32.1% | -29.1% | -10.1%
9 | COc1ncnc(NS(=O)(=O)c2ccc(N)cc2)c1OC | -56.1% | -8.08% | 0.355%
10 | CN(C)CCCN1c2ccccc2Sc2ccc(Cl)cc21 | -47.9% | -0.83% | -1.89%
11 | Cc1cc(Nc2ncc(Cl)c(Nc3ccccc3S(=O)(=O)C(C)C)n2)c(OC(C)C)cc1C1CCN(CC(=O)NCCNc2cccc3c2C(=O)N(C2CCC(=O)NC2=O)C3=O)CC1 (stereo not drawn) | 24.5% | 3.63% | 24.8%
12 | Cn1c(=O)n(-c2ccc(C(C)(C)C#N)cc2)c2c3cc(-c4cnc5ccccc5c4)ccc3ncc21 [Dactolisib (BEZ235, NVP-BEZ235)] | 46.7% | -20.5% | -7.88%
13 | CC(=O)Oc1ccccc1C(=O)Nc1ncc([N+](=O)[O-])s1 | 22.3% | -5.9% | 0.37%
14 | O=C2[C@]([C@]3=CC(Cl)=CC=C3OC)(F)C1=CC=C(C(F)(F)F)C=C1N2 [flindokalner] | -26.1% | -5.3% | -1.65%
15 | COc1cc(/C=C2\CCC/C(=C\c3ccc(O)c(OC)c3)C2=O)ccc1O [cyclovalone] | -30.9% | -31.6% | 2.27%
16 | Fc1ccc(C(c2ccc(F)cc2)N2CCN(C/C=C/c3ccccc3)CC2)cc1 [flunarizine] | -47% | 1.76% | -0.165%

Row | Structure (SMILES) | inhibition of IKZF1 HTRF signal [1] | relative growth in counter assay [2] | relative growth recovery [3]
17 | CC(NCCC(c1ccccc1)c1ccccc1)c1ccccc1 (stereo not drawn) [fendiline] | -38% | -1.99% | 2.01%
18 | O=C(/C=C/c1ccc(O)c(O)c1)c1ccc(O)cc1O [Butein] | 8.77% | -27.3% | -8.42%
19 | CCN(CCCCCOCC(=O)N[C@H](C(=O)N1C[C@H](O)C[C@H]1C(=O)N[C@@H](C)c1ccc(-c2scnc2C)cc1)C(C)(C)C)CCOc1ccc(C(=O)c2c(-c3ccc(O)cc3)sc3cc(O)ccc23)cc1 | 3.72% | 13.8% | 11%
20 | OC(c1cc(C(F)(F)F)nc2c(C(F)(F)F)cccc12)C1CCCCN1 (stereo not drawn) | -31.6% | -10.6% | -7.16%
21 | Cc1ccnc(NS(=O)(=O)c2ccc(N)cc2)n1 | -32.2% | 1.25% | 1.5%
22 | O=C(Nc1ccc(S(=O)(=O)Nc2ccccc2Cl)c(Cl)c1)c1ccccn1 | 25.4% | 1.67% | -1.18%
23 | CO[C@@H]1[C@@H](OC2O[C@H](C)[C@@H](O[C@H]3C[C@@](C)(O)[C@@H](O)[C@H](C)O3)[C@H](N(C)C)[C@H]2O)[C@@H](CC=O)C[C@@H](C)[C@@H](O[C@H]2CC[C@H](N(C)C)[C@@H](C)O2)/C=C/C=C/C[C@@H](C)OC(=O)C[C@H]1O (stereo partly drawn) | -29.9% | -5.7% | 2.43%
24 | OC1(c2ccc(Cl)c(C(F)(F)F)c2)CCN(CCCC(c2ccc(F)cc2)c2ccc(F)cc2)CC1 | -28.8% | -26% | -5.21%
25 | ClC1=CC=CC(NC2=C3C(N(C(C)C)C=N3)=NC(N[C@H]([C@@H](C)C)CO)=N2)=C1 [purvalanol-a] | -35.2% | 2.99% | -1.66%
26 | COC1=C2C[C@@H](C)C[C@H](OC)[C@H](O)[C@@H](C)/C=C(\C)[C@H](OC(N)=O)[C@@H](OC)/C=C\C=C(/C)C(=O)NC(=CC1=O)C2=O [Geldanamycin] | 57.7% | -32.6% | -11.4%
27 | O=C1CC[C@H](N2Cc3cc(N4CCN(CC5CCN(c6ccc([C@@H]7c8ccc(O)cc8CC[C@@H]7c7ccccc7)cc6)CC5)CC4)ccc3C2=O)C(=O)N1 | -15.2% | 2.17% | 9.37%
28 | COc1cc(NS(=O)(=O)c2ccc(N)cc2)ncn1 | -31.4% | -5.7% | -0.825%
29 | CO[C@@]12[C@@H]3NC3CN1C1=C(C(=O)C(N)=C(C)C1=O)[C@@H]2COC(N)=O (stereo partly drawn) | -1.54% | -33.6% | -12.9%
30 | [2H]C([2H])([2H])C(O)(CCO[C@@H](C)[C@H]1CC[C@H]2/C(=C/C=C3/C[C@@H](O)C[C@H](O)C3=C)CCC[C@]12C)C([2H])([2H])[2H] [maxacalcitol] | -24.6% | 9.68% | 7.53%
31 | O=C(CCCCCCC(=O)Nc1ccccc1)NO [Vorinostat (SAHA, MK0683)] | -29.5% | -30.5% | -11.6%
